# Experimental data from PubChem BioAssay (EPA / NIEHS).
# Records with an inconclusive call do not appear. The source made the active and inactive calls. Rule for the calls: active = hit-call score of the fitted dose curve at least 0.9, where 1 is the maximum; inconclusive = response in the unintended direction; inactive = score below 0.9.
# Tests used:
# [1] = biological target: rat Neurokinin-1 Receptor (NK1), Tacr1 (gene 24807) (UniProt P14600); assay: NVS_GPCR_rNK1: NovaScreen (NVS) G Protein-Coupled Receptor Assay for rat Neurokinin-1 Receptor (NK1) (AID 2283309)
# Sequence of rat Neurokinin-1 Receptor (NK1), Tacr1 (gene 24807) (P14600 whole entry, looked up): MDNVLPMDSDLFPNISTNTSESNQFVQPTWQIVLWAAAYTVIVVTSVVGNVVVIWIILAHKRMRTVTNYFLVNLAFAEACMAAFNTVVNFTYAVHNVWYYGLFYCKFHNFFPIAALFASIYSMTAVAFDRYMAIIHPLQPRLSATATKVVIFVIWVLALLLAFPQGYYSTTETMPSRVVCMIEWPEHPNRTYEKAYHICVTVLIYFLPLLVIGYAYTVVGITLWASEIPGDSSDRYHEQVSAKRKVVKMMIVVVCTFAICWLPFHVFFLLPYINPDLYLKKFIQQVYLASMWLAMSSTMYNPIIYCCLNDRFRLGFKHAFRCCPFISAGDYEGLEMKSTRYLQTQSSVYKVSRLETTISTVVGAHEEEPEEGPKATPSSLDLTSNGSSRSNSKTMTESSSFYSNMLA
# In short: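 Competitive radioligand binding to NK1 in rat submaxillary membranes, 1 h incubation, filtration and scintillation read-out. Compounds first screened at 25 uM in duplicate, then concentration-response for actives; signal loss relative to DMSO.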
# [2] = biological target: Sodium channel protein type 1 subunit alpha (Rattus norvegicus) (UniProt P04774); assay: NVS_IC_rNaCh_site2: NovaScreen (NVS) Ion Channel Assay for rat Sodium Channel, Site 2 (NaCh) (AID 2283322);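 note: hit means loss of radioligand binding signal relative to DMSO so AC50 marks displacement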
# In short: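 Initial duplicate single-point testing at 25 uM, followed by concentration-response runs for actives. Binding of radioligand to rat forebrain membranes quantified after 1 h via filter-based radiodetection.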
# [3] = biological target: rat Vasopressin 1 Receptor (V1), Avpr1a (gene 25107) (UniProt P30560); assay: NVS_GPCR_rV1: NovaScreen (NVS) G Protein-Coupled Receptor Assay for rat Vasopressin 1 Receptor (V1) (AID 2283316)
# In short: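 Concentration-response up to 50 uM for chemicals passing a threshold such as 30% inhibition in an initial duplicate 25 uM screen. Displacement of radioligand from rat liver membranes measured after 1.5 h by filtration and scintillation.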
# Adra2b (gene 24174) = Adra2b (gene 24174) (UniProt P19328); assay: NVS_GPCR_rmAdra2B: NovaScreen (NVS) G Protein-Coupled Receptor Assay for hybird cells Adrenergic, Alpha 2B Receptor (Adra2B) (AID 2283306)
# Sequence of Adra2b (gene 24174) (P19328 whole entry, looked up): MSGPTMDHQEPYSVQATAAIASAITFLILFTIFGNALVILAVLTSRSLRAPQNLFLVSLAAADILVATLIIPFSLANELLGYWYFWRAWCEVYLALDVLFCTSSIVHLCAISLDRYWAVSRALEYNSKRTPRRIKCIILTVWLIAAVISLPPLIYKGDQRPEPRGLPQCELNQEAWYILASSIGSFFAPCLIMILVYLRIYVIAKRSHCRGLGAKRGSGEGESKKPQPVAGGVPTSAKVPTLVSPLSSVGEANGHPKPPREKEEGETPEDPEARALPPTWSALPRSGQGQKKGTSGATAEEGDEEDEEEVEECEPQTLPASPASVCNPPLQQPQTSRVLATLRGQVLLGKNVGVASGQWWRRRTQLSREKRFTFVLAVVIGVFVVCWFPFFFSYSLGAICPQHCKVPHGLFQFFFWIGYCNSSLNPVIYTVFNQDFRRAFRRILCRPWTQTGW
# In short: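 Compounds screened first at 25 uM in duplicate, with actives followed up in concentration-response; specific radioligand displacement from hybrid neuroglioma/blastoma cell membrane preparations measured by filter scintillation counting after 1 h, normalized to DMSO.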
# [4] = biological target: rat Neurokinin-3 Receptor (NK3), Tacr3 (gene 24808) (UniProt P16177); assay: NVS_GPCR_rNK3: NovaScreen (NVS) G Protein-Coupled Receptor Assay for rat Neurokinin-3 Receptor (NK3) (AID 2283310)
# Sequence of rat Neurokinin-3 Receptor (NK3), Tacr3 (gene 24808) (P16177 whole entry, looked up): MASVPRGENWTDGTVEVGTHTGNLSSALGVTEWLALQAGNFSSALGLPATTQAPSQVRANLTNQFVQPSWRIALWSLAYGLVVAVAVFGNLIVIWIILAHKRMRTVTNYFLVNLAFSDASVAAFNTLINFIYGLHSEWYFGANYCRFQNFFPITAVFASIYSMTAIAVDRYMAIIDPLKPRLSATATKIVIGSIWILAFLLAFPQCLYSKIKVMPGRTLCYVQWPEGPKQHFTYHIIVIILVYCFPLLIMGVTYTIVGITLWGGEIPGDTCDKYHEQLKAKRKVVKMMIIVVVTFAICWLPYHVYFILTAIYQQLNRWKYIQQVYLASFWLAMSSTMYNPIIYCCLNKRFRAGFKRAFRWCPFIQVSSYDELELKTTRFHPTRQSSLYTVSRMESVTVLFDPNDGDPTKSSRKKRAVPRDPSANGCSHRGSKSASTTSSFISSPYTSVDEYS
# In short: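 Filter-based radioligand displacement on rat cortex membrane preparations, read by scintillation 2 h post-dose. Chemicals first tested in duplicate at 25 uM; actives followed up in concentration series with a 50 uM maximum.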
# [5] = biological target: rat Opioid Receptor, Non-selective Sodium (Na+) Binding, Oprm1 (gene 25601) (UniProt P33535); assay: NVS_GPCR_rOpiate_NonSelectiveNa: NovaScreen (NVS) G Protein-Coupled Receptor Assay for rat Opioid Receptor, Non-selective Sodium (Na+) Binding (AID 2283311)
# Sequence of rat Opioid Receptor, Non-selective Sodium (Na+) Binding, Oprm1 (gene 25601) (P33535 whole entry, looked up): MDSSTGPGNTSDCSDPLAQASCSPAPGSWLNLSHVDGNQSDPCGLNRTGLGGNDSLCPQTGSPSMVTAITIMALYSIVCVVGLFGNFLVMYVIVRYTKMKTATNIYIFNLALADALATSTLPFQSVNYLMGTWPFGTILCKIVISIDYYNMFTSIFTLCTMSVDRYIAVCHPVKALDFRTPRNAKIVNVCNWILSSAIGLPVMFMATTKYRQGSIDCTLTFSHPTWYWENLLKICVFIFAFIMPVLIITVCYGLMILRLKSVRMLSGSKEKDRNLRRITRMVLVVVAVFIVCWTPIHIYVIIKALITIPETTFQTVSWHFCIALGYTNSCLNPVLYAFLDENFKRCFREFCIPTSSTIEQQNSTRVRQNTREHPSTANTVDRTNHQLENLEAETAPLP
# In short: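 Filtration radioligand binding on rat forebrain membrane preparations, read 1.5 h after dosing. Single-concentration 25 µM primary screen in duplicate, followed by singleton concentration series to 50 µM max for actives; DMSO baseline.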
# [6] = biological target: rat Neonicotinoid receptor (NNR), Chrna7 (gene 25302) (UniProt Q05941); assay: NVS_LGIC_rNNR_BungSens: NovaScreen (NVS) Ligand-Gated Ion Channel Assay for rat Neonicotinoid receptor (NNR) (AID 2283315)
# Sequence of rat Neonicotinoid receptor (NNR), Chrna7 (gene 25302) (Q05941 whole entry, looked up): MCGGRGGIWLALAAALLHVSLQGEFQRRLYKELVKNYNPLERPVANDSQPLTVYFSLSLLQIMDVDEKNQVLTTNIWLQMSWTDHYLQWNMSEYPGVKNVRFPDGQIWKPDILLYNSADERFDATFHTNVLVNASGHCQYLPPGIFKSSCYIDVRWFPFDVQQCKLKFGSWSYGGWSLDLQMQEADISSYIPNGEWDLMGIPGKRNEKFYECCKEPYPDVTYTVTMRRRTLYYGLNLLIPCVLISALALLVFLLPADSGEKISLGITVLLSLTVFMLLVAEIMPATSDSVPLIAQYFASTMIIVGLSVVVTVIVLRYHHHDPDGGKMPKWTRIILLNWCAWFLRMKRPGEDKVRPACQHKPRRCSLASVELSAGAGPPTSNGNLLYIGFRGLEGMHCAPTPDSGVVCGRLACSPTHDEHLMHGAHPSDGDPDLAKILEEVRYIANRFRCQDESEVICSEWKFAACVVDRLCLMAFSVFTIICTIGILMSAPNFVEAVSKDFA
# In short: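 Rat cortical membrane preparation incubated 2.5 h with tritiated or iodinated radioligand and test chemical. Bound radioactivity was filtered and counted by scintillation, and displacement was analysed against DMSO.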
# [7] = biological target: rat Opioid Receptor, Non-selective Binding, Oprm1 (gene 25601) (UniProt P33535); assay: NVS_GPCR_rOpiate_NonSelective: NovaScreen (NVS) G Protein-Coupled Receptor Assay for rat Opioid Receptor, Non-selective Binding (AID 2283318)
# Sequence of rat Opioid Receptor, Non-selective Binding, Oprm1 (gene 25601) (P33535 whole entry, looked up): as the sequence (P33535 whole entry, looked up) above
# In short: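 Filter-based radioligand displacement using rat forebrain membrane preparations, measured 1.5 h post-dosing. Single-concentration duplicate screen at 25 uM, follow-up in concentration series; activity taken as signal loss relative to DMSO.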
# NCBI gene 24521 = assay: NVS_IC_rKATPCh: NovaScreen (NVS) Ion Channel Assay for rat Potassium Channel, ATP-Sensitive (KATPCh) (AID 2283319)
# In short: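 Primary duplicate screen at 25 uM, then singleton concentration series to 50 uM maximum, in a rat cortex membrane radioligand displacement assay. Binding measured by filtration and scintillation 2 h post-dose; DMSO baseline.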
# [8] = biological target: rat Gamma-Aminobutyric Acid Type B Receptor (GABBR), Gabbr1 (gene 81657) (UniProt Q9Z0U4); assay: NVS_GPCR_rGABBR: NovaScreen (NVS) G Protein-Coupled Receptor Assay for rat Gamma-Aminobutyric Acid Type B Receptor (GABBR) (AID 2283301)
# In short: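 Rat cortical membrane preparation, competitive radioligand binding for 1 h with filtration and scintillation readout. Actives from duplicate single-point 25 uM screening proceeded to concentration series with 50 uM top concentration.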
# [9] = biological target: bovine Gamma-Aminobutyric Acid Type A Receptor BDZ, alpha 5 site (GABARa5), GABRA5 (gene 523515) (UniProt Q08E50); assay: NVS_LGIC_bGABARa5: NovaScreen (NVS) Ligand-Gated Ion Channel Assay for bovine Gamma-Aminobutyric Acid Type A Receptor BDZ, alpha 5 site (GABARa5) (AID 2283323)
# Sequence of bovine Gamma-Aminobutyric Acid Type A Receptor BDZ, alpha 5 site (GABARa5), GABRA5 (gene 523515) (Q08E50 whole entry, looked up): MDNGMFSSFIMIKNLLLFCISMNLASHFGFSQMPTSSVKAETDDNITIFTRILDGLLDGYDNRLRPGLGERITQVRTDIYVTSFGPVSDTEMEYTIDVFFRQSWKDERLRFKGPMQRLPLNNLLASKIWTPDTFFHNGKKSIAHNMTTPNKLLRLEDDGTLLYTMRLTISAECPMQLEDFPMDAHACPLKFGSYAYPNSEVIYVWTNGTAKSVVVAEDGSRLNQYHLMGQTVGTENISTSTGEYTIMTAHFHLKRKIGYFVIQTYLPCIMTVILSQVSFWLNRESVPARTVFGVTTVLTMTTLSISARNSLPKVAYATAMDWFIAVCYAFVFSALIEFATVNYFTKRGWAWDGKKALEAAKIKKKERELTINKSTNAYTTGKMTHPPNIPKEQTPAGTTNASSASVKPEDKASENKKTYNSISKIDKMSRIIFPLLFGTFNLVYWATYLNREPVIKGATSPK
# In short: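 Tested first in duplicate at a single 25 uM, with hits re-run in concentration series to a 50 uM maximum. Bovine hippocampal membranes; specific radioligand displacement measured by filter scintillation counting 1 hr post-dose.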
# [10] = biological target: guinea pig Serotonin, 5-Hydroxytryptamine Receptor 4 (5HT4), HTR4 (gene 100135548) (UniProt O70528); assay: NVS_GPCR_g5HT4: NovaScreen (NVS) G Protein-Coupled Receptor Assay for guinea pig Serotonin, 5-Hydroxytryptamine Receptor 4 (5HT4) (AID 2283294)
# Sequence of guinea pig Serotonin, 5-Hydroxytryptamine Receptor 4 (5HT4), HTR4 (gene 100135548) (O70528 whole entry, looked up): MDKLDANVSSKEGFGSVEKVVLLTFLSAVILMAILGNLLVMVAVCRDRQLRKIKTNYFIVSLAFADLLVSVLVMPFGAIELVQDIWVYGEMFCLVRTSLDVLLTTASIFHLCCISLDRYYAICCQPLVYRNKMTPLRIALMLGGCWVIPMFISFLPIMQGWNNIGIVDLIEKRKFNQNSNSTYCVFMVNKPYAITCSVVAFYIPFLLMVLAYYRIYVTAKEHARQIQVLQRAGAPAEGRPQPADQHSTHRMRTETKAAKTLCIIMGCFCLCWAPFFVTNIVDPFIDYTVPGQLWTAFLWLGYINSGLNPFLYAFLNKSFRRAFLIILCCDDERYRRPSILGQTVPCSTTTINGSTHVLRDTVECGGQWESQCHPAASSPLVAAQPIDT
# In short: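 Compounds first screened in duplicate at 25 uM, actives followed up in concentration series. Binding measured as displacement of specific radioligand from guinea pig striatal membranes, 1 h, filter-based scintillation read-out versus DMSO baseline.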
# [11] = biological target: rat Adrenergic Receptor, Alpha 2 (Adra2), Non-selective Binding, Adra2a (gene 25083) (UniProt P22909); assay: NVS_GPCR_rAdra2_NonSelective: NovaScreen (NVS) G Protein-Coupled Receptor Assay for rat Adrenergic Receptor, Alpha 2 (Adra2), Non-selective Binding (AID 2283299)
# Sequence of rat Adrenergic Receptor, Alpha 2 (Adra2), Non-selective Binding, Adra2a (gene 25083) (P22909 whole entry, looked up): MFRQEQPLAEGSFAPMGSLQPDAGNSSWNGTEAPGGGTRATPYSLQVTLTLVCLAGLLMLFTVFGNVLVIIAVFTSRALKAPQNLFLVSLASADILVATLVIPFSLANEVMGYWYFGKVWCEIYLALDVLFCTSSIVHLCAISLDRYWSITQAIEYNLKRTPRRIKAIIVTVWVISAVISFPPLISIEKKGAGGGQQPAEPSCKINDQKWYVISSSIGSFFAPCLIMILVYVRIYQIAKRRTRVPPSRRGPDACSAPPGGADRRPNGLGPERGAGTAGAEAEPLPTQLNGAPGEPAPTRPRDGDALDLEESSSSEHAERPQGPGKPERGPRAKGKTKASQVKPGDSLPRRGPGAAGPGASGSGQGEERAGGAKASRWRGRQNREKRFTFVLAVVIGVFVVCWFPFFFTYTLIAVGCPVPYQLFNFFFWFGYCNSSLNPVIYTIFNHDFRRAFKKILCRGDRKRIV
# In short: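 Filter-based scintillation counting of radioligand binding to rat cortical membrane receptors, measured 1.25 hours post-dosing; loss of signal versus DMSO indicates displacement. Initial single-concentration duplicate at 25 uM, then concentration series.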
# [12] = biological target: rat Adrenergic, Alpha 1A Receptor (Adra1A), Adra1a (gene 29412) (UniProt P43140); assay: NVS_GPCR_rAdra1A: NovaScreen (NVS) G Protein-Coupled Receptor Assay for rat Adrenergic, Alpha 1A Receptor (Adra1A) (AID 2283296)
# Sequence of rat Adrenergic, Alpha 1A Receptor (Adra1A), Adra1a (gene 29412) (P43140 whole entry, looked up): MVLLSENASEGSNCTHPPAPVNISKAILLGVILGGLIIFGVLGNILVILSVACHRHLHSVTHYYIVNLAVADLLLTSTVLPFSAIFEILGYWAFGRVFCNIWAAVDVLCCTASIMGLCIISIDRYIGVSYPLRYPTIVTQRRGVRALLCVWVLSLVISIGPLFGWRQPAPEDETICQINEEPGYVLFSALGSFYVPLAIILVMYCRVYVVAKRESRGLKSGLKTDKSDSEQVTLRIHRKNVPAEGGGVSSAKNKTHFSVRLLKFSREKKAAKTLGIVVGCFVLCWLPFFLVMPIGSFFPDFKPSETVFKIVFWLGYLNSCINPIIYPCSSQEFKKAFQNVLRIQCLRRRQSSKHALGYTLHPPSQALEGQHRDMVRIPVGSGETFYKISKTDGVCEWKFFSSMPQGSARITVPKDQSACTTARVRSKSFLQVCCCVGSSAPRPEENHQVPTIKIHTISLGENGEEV
# In short: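 Filter radiodetection after 1 h competitive binding on CEC-pretreated rat cortical membranes. Duplicate single-point screening at 25 uM; active chemicals retested across concentration series.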
# [13] = biological target: rat Somatostatin Receptor (SST), Sstr1 (gene 25033) (UniProt P28646); assay: NVS_GPCR_rSST: NovaScreen (NVS) G Protein-Coupled Receptor Assay for rat Somatostatin Receptor (SST) (AID 2283314)
# In short: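 Single-concentration duplicate screen (25 uM), then concentration-response up to 50 uM for chemicals passing a threshold such as 30% inhibition. Membranes came from rat forebrain. Binding was measured 1 h post-dose by filter radiodetection and scintillation, relative to DMSO.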
# [14] = NVS_IC_rCaDHPRCh_L: NovaScreen (NVS) Ion Channel Assay for rat Calcium Channel, Type L, Dihydropyridine Site (CaDHPRCh_L) (AID 2283320)
# In short: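 Rat cortex membrane preparation; dihydropyridine-site radioligand displacement read 1 h post-dose by filtration and scintillation. Primary single-point screen 25 uM in duplicate, then concentration series to 50 uM maximum; DMSO as negative control.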
# [15] = biological target: rat Adrenergic Receptor, Beta (Adrb), Non-selective Binding, Adrb1 (gene 24925) (UniProt P18090); assay: NVS_GPCR_rAdrb_NonSelective: NovaScreen (NVS) G Protein-Coupled Receptor Assay for rat Adrenergic Receptor, Beta (Adrb), Non-selective Binding (AID 2283298)
# Sequence of rat Adrenergic Receptor, Beta (Adrb), Non-selective Binding, Adrb1 (gene 24925) (P18090 whole entry, looked up): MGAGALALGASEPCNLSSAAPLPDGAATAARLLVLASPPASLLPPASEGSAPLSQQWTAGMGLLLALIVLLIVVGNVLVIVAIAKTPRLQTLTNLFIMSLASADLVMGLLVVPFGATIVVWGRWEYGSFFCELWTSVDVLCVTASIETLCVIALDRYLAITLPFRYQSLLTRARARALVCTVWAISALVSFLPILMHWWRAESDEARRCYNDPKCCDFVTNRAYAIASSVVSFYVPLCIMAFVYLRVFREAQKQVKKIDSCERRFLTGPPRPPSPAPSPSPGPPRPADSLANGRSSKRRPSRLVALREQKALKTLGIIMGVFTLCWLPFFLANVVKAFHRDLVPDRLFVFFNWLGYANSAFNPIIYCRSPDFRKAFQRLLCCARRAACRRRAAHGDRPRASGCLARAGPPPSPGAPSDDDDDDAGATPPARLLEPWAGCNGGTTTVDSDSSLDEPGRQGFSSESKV
# In short: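 Rat cortical membranes incubated 1 h with beta-adrenergic radioligand and test chemical; bound ligand measured by filtration and scintillation counting. Screen at 25 uM duplicate, then concentration series with 50 uM maximum; loss of signal versus DMSO.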
smiles,measurement,setting,value
CCCCC(CC)COC(=O)CCCCCCCCC(=O)OCC(CC)CCCC (centres undefined),outcome,[1],inactive
same,outcome,[2],inactive
Cn1c(=O)cc(Oc2ccc(F)cc2F)c2cnc(NCC(C)(C)O)nc21,AC50,[1],20.3 µM (active)
Cc1ccc(N)cc1O,outcome,[3],inactive
COc1ccc(-n2nc(C(F)F)cc2-c2ccc(S(C)=O)cc2)cc1 (centres undefined),outcome,Adra2b (gene 24174),inactive
same,AC50,[1],25 µM (active)
same,outcome,[4],inactive
same,outcome,[5],inactive
same,outcome,[6],inactive
same,outcome,[2],inactive
CN(C)c1ccc(N=NS(=O)(=O)O)cc1,outcome,[4],inactive
same,AC50,[7],31.6 µM (active)
same,outcome,NCBI gene 24521,inactive
CCOC(=O)CC(CC(=O)OCC)(OC(C)=O)C(=O)OCC,outcome,[1],inactive
same,outcome,[4],inactive
same,outcome,[6],inactive
CC(C)CCO,outcome,[6],inactive
CNCc1ccc(NC(=O)c2c[nH]c3c2C(=O)CCC3)cc1,outcome,[8],inactive
same,outcome,Adra2b (gene 24174),inactive
same,outcome,[9],inactive
Nc1ccc(Nc2ccccc2)cc1,AC50,[10],31.6 µM (active)
same,AC50,[11],25 µM (active)
same,AC50,[2],5.39 µM (active)
COc1cccc(-c2ccc(/C=C\CN3CCCCCC3)cc2Cl)c1,AC50,[10],12.1 µM (active)
same,outcome,[12],inactive
same,AC50,[11],2.99 µM (active)
same,AC50,Adra2b (gene 24174),4.39 µM (active)
same,AC50,[5],15.2 µM (active)
same,outcome,[13],inactive
same,outcome,[6],inactive
same,AC50,[7],11.2 µM (active)
same,AC50,[14],0.555 µM (active)
same,AC50,[2],1.33 µM (active)
CC1=CC(=O)CC(C)(C)C1,outcome,[15],inactive
